Test results reported in PubChem BioAssay (NCATS).
“And” between values parts separate entries of the source, which are not always exact repeats. Equal values may be shown once. Results filed as inconclusive are left out. The source made the active and inactive calls. Unless noted, the call rests on the fitted dose curve; in most records, active means well fitted curve in the direction sought with a large enough effect; inconclusive means small, poorly fitted or top-dose-only effect, or another doubt; inactive means no such curve, though single readings can be large; an effect the other way counts as inactive or inconclusive.

Experiments:
[1] = qHTS assay for small molecule agonists of retinoid X receptor alpha signaling (AID 588544; calls by dose curve;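 on activation: 0% = DMSO basal wells and 100% = reference agonist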); conditions: HEK293T RXRa-UAS-bla, beta-lactamase reporter, 18 h; 530 nm emission
[2] = target: Retinoic acid receptor RXR-alpha (Homo sapiens) (UniProt P19793); assay: as above
Chain of Retinoic acid receptor RXR-alpha (Homo sapiens) (P19793 whole entry, looked up): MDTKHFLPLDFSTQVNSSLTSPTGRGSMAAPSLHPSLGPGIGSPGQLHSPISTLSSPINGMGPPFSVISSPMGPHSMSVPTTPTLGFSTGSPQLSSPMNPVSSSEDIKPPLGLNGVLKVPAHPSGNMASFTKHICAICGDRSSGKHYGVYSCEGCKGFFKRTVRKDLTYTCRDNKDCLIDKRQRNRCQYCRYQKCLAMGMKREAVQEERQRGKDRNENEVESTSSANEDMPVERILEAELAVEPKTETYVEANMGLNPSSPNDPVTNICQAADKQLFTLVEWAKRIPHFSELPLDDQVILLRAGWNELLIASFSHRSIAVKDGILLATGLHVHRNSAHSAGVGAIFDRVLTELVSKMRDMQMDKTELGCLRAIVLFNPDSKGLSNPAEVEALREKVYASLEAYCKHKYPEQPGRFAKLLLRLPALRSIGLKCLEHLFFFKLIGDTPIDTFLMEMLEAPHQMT

[3] = target: Thyroid hormone receptor beta (Homo sapiens) (UniProt P10828); assay: qHTS assay for small molecule agonists of thyroid hormone receptor beta signaling (AID 588545; calls by dose curve)
Chain of Thyroid hormone receptor beta (Homo sapiens) (P10828 whole entry, looked up): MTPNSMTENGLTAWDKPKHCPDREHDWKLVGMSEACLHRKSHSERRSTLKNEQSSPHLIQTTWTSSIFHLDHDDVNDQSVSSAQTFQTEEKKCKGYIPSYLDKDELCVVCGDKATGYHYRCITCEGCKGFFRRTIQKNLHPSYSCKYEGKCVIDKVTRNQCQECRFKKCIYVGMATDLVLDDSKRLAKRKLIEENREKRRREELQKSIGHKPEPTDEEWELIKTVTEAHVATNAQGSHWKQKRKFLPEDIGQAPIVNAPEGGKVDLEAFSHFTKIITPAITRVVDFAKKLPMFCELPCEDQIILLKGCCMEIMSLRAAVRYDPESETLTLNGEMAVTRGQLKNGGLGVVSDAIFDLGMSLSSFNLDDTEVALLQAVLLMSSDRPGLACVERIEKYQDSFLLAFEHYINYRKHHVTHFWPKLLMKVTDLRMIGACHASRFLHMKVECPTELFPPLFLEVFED
How it was run: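 HEK 293 TR-UAS-bla; agonist mode; 18 hrs, 37 C; CCF4, ex 405/em 460 and 530 nm; norm. T3 10 nM = 100%, DMSO = 0%; Hill fit → EC50, efficacy.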

[4] = qHTS assay for small molecule antagonists of retinoid X receptor alpha signaling (AID 588546; active means well fitted inhibition curve with a large enough effect in the signal ratio, with a control signal flat, not every such curve was filed as active; the % refers to the signal ratio;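 further: cells stimulated with 9-cis-retinoic acid as agonist; on the % scale 0 is the no-effect control and ±100 the full control effect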); conditions: HEK293T RXRa-UAS-bla, beta-lactamase ratio, antagonist mode; measured here: W530 green channel, cytotoxicity proxy
How it was run: (§1)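 Beta-lactamase reporter inhibition, read as CCF4 fluorescence ratio (ex 405, em 460/530 nm) after 2 h at RT. HEK293T UAS-bla cells, 2500/well, were stimulated with 9-cis-RA at 500 or 100 nM final alongside test compound for 18 h at 37 C.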

[5] = target: Retinoic acid receptor RXR-alpha (Homo sapiens) (UniProt P19793); assay: as above; conditions: HEK293T RXRa-UAS-bla, beta-lactamase ratio, antagonist mode
How it was run: as §1

[6] = target: Thyroid hormone receptor beta (Homo sapiens) (UniProt P10828); assay: qHTS assay for small molecule antagonists of thyroid hormone receptor beta signaling (AID 588547; active means well fitted inhibition curve with a large enough effect in the signal ratio, with a control signal flat, not every such curve was filed as active; the % refers to the signal ratio;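 further: cells stimulated with 0.4 nM T3 agonist during compound exposure; series mostly up to about 77 µM; on the % scale 0 is the no-effect control and ±100 the full control effect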); conditions: TR-UAS-bla HEK293, beta-lactamase ratio, antagonist mode, 18 h
How it was run: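 TR-UAS-bla GripTite HEK293 cells in 2% charcoal/dextran FBS medium were preincubated 4 h at 37 C, given compound (0.59 nM to 92 uM) plus 0.4 nM T3 (final) for 18 h, then CCF4 for 2 h at RT; Hill fit gave IC50.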

[7] = target: Voltage-gated inwardly rectifying potassium channel KCNH2 (Homo sapiens) (UniProt Q12809); assay: qHTS Assay for Small Molecule Inhibitors of the Human hERG Channel Activity (AID 588834);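 further: top concentration of the series differs between compounds; on the % scale 0 is the no-effect control and ±100 the full control effect; lower thallium flux fluorescence means stronger hERG block; nearly all actives have a fitted effect of over 50% in size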
Chain of Voltage-gated inwardly rectifying potassium channel KCNH2 (Homo sapiens) (Q12809 whole entry, looked up): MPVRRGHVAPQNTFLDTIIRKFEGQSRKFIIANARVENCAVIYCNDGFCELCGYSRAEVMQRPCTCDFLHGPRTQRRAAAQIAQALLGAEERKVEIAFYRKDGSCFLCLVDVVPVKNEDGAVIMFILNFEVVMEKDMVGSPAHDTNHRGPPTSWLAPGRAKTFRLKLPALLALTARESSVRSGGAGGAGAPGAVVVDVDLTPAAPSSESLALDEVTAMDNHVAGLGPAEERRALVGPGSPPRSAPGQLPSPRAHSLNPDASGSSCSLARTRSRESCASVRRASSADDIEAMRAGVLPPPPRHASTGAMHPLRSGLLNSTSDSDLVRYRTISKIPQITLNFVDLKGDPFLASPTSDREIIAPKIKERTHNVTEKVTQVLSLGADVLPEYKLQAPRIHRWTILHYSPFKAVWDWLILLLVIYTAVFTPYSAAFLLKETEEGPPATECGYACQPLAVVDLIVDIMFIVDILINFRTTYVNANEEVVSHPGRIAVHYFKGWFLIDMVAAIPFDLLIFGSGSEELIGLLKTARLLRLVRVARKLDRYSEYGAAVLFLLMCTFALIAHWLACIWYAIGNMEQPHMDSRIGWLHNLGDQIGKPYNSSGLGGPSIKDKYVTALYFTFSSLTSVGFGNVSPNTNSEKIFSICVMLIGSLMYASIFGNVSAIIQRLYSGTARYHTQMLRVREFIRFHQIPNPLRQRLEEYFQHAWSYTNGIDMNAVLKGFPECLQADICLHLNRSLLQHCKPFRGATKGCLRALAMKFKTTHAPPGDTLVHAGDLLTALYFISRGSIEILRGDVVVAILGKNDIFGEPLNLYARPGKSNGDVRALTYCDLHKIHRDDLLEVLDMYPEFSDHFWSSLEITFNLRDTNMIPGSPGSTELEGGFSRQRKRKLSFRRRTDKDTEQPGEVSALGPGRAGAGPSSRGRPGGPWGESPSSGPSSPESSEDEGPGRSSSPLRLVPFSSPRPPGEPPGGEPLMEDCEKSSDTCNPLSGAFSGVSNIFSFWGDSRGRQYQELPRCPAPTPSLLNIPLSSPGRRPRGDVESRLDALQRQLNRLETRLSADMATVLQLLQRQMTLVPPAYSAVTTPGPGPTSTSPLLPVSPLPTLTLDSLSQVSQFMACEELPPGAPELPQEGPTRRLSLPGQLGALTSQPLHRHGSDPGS
How it was run: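 In hERG-transduced U2OS cells, dye-loaded for 1 hr at room temperature in dark, test compounds incubated 10 min at 37 °C before thallium stimulation. AC50 values derived by Hill modelling of concentration-response.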

[8] = qHTS assay for small molecule agonists of the antioxidant response element (ARE) signaling pathway (AID 651741; active means well fitted activation curve with a large enough effect in the signal ratio; the % refers to the signal ratio; further: % of control where 0% means no effect)
How it was run: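 Reporter: beta-lactamase under ARE, stably in HepG2. Exposure: 16 h, 37 C, compounds delivered in DMSO by pin tool after 5 h cell preincubation. Readout: FRET substrate fluorescence after 2 h at RT.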

[9] = qHTS assay for small molecule activators of the p53 signaling pathway (AID 651743; active means well fitted activation curve with a large enough effect in the signal ratio, not every such curve was filed as active; the % refers to the signal ratio; further: series mostly up to about 92 µM; % of control where 0% means no effect); conditions: HCT-116 p53RE-bla, beta-lactamase FRET ratio, 16 h; activation: stronger effect = higher value
How it was run: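 Agonist-mode quantitative HTS in HCT-116 cells carrying a p53-response-element beta-lactamase reporter; 16 h compound treatment at 37 C, then FRET substrate loading for 2 h at room temperature and fluorescence read.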

[10] = qHTS assay for small molecule disruptors of the mitochondrial membrane potential - 1 hr assay (AID 651754; calls by dose curve; further: on the % scale 0 is the no-effect control and ±100 the full control effect; nearly all actives have a fitted effect of over 35% in size)
How it was run: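 Mitochondrial potential in living HepG2 cells after 1 hr compound treatment at 37C was read with Mito-MPS dye added for a further 30 min. Red aggregate and green monomer fluorescence were measured; loss of potential leaves dye as cytoplasmic monomers.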

[11] = qHTS assay for small molecule disruptors of the mitochondrial membrane potential - 5 hr assay (AID 651755; calls by dose curve; further: on the % scale 0 is the no-effect control and ±100 the full control effect; nearly all actives have a fitted effect of over 40% in size)
How it was run: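 Seed HepG2 overnight, add compound, incubate 5 hr at 37C and 5% CO2, stain 30 min with Mito-MPS, then measure monomer (490/535 nm) and aggregate (540/590 nm) fluorescence.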

[12] = target: Tumor necrosis factor (Homo sapiens) (UniProt P01375); assay: qHTS assay to identify small molecules that stimulate Tumor Necrosis Factor-alpha (TNF-alpha) secretion (AID 651757; active means well fitted curve in the direction sought with a large enough effect in the signal ratio; the % refers to the signal ratio; further: 0% is about no effect)
Chain of Tumor necrosis factor (Homo sapiens) (P01375 whole entry, looked up): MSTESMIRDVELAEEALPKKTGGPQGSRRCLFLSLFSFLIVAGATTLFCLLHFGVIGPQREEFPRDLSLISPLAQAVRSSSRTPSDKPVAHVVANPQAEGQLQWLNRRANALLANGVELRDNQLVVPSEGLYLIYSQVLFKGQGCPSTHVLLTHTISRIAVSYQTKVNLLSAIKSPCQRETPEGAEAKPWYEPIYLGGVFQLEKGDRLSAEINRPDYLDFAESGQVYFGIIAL
How it was run: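 Secreted TNF-alpha quantified by TR-FRET sandwich of two labeled anti-TNF-alpha antibodies, incubated 3 hr at room temperature. Preceded by 17 hr, 37 C compound treatment of THP-1 cells at 3000 cells/well.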

[13] = qHTS assay for environmental chemicals that activate the Aryl hydrocarbon Receptor (AhR) signaling pathway (AID 651777); conditions: 1A2-DRE human hepatoma cells, luciferase, 24 h; activation: stronger effect = higher value; further: % of control where 0% means no effect; nearly all actives have a fitted effect of over 15% in size
How it was run: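 Human hepatoma 1A2-DRE cells, stably carrying a dioxin response element and CYP1A2 promoter driving luciferase, were exposed to compounds for 24 hr at 37 C and 5% CO2. Luciferase signal was then read after 30 min One-Glo at room temperature.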

[14] = target: Peroxisome proliferator-activated receptor alpha (Homo sapiens) (UniProt Q07869); assay: qHTS assay for small molecule agonists of the peroxisome proliferator-activated receptor alpha (PPARalpha) signaling pathway (AID 651778); conditions: PathHunter PPARalpha complementation, chemiluminescence, 6 h; max response: stronger effect = higher value; further: % of control where 0% means no effect
Chain of Peroxisome proliferator-activated receptor alpha (Homo sapiens) (Q07869 whole entry, looked up): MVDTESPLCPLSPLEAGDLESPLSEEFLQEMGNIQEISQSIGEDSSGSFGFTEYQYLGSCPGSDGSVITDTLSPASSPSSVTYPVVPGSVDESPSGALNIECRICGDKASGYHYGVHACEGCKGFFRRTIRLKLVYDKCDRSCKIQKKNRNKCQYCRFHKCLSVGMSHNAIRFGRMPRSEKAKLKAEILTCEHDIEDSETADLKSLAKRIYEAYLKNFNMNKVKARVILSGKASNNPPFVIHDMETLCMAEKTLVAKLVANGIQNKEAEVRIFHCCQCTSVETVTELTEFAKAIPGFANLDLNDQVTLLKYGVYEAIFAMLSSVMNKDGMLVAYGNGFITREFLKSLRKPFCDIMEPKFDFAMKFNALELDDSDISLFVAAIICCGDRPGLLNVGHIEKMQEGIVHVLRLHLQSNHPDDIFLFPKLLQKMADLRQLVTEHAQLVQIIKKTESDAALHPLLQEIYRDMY
How it was run: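 Cells plated at 2,000/well and held overnight at 37 C, 5% CO2, then compound added by pin tool for 6 hr; after PathHunter detection reagent and 60 min at room temperature, chemiluminescence from enzyme complementation was read.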

[15] = target: Nuclear receptor ROR-gamma (Homo sapiens) (UniProt P51449); assay: qHTS assay for small molecule antagonists of the retinoid-related orphan receptor gamma (ROR-gamma) signaling pathway (AID 651802);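 further: CHO cells with doxycycline-induced ROR-gamma expression; luciferase reporter luminescence driven by ROR response element; series mostly up to about 92 µM; on the % scale 0 is the no-effect control and ±100 the full control effect; nearly all actives have a fitted effect of over 60% in size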
Chain of Nuclear receptor ROR-gamma (Homo sapiens) (P51449 whole entry, looked up): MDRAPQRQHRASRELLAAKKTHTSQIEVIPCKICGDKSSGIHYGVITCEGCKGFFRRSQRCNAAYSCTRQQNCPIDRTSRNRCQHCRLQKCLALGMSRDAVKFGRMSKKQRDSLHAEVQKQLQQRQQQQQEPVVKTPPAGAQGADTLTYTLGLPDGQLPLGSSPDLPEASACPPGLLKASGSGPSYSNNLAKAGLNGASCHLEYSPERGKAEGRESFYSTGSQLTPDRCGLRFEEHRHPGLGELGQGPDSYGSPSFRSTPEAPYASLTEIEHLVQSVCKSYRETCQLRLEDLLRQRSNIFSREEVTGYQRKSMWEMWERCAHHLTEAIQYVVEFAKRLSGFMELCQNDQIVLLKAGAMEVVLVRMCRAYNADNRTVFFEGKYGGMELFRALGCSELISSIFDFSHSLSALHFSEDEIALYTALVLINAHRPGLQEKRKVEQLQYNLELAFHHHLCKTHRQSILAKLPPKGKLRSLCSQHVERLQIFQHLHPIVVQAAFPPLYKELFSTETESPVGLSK
How it was run: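 Luminescence (One-Glo, 30 min RT) measured 16 h after compound addition and doxycycline induction at 37C. Reporter: RORE-luciferase under TET-inducible ROR-gamma in CHO cells.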

[16] = qHTS assay for small molecule agonists of the antioxidant response element (ARE) signaling pathway measured by Nrf2-dependant transcriptional activity (AID 720636; active means well fitted curve in the direction sought with a large enough effect in the repeat runs; an effect the other way counts as inactive or inconclusive; further: % of control where 0% means no effect)
How it was run: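 ARE-luc HepG2 cells carrying an Nrf2-responsive luciferase reporter were plated in medium with 1% dialyzed FBS, left 6 hr at 37 C to attach, then exposed to compound for 16 hr. Luciferase luminescence was read after ONE-Glo addition.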

[17] = qHTS assay for small molecule antagonists of the retinoid-related orphan receptor gamma (ROR-gamma) signaling pathway - cell viability counter screen (AID 720652; active means well fitted curve in the direction sought with a large enough effect in the repeat runs; an effect the other way counts as inactive or inconclusive;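 further: CHO reporter cells with doxycycline-induced ROR-gamma expression; series mostly up to about 92 µM; compound exposure lasted 16 hr before ATP read; on the % scale 0 is the no-effect control and ±100 the full control effect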)
How it was run: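 Cytotoxicity counter screen: intracellular ATP (CellTiter-Glo luminescence) measured in the doxycycline-induced CHO RORE-luciferase reporter line after 16 hr compound exposure at 37 C, 5% CO2.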

[18] = qHTS assay for small molecule agonists of the antioxidant response element (ARE) signaling pathway measured by Nrf2-dependant transcriptional activity - cell viability counter screen (AID 720653; active means well fitted curve in the direction sought with a large enough effect in the repeat runs; an effect the other way counts as inactive or inconclusive; further: on the % scale 0 is the no-effect control and ±100 the full control effect); conditions: ARE-bla HepG2 viability, CellTiter-Glo ATP luminescence, 16 h; max response: stronger effect = lower value
How it was run: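 ARE-bla HepG2 cells (2,000/well) rested 5 hrs at 37C/5% CO2, then exposed to compounds in DMSO for 16 hrs. Viability was read in the same wells as intracellular ATP by luminescence, 30 min at room temperature after reagent addition.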

[19] = qHTS assay for cell viability of HEK293 cells (AID 743288); conditions: ATP luminescence (CellTiter-Glo), 18 h; max response: stronger effect = lower value; further: on the % scale 0 is the no-effect control and ±100 the full control effect; nearly all actives have a fitted effect of over 50% in size
How it was run: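 After 18 h compound exposure at 37 C, parental HEK293 cells (2,000/well) are lysed with CellTiter-Glo and luminescence is read following 30 min at room temperature.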

[20] = qHTS assay for cell viability of the p53RE-bla HCT-116 cell line (AID 743292); further: on the % scale 0 is the no-effect control and ±100 the full control effect; nearly all actives have a fitted effect of over 55% in size
How it was run: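 CellSensor p53RE-bla HCT-116 cells, 4,000/well, preincubated 5 h at 37 C, then exposed to compounds in DMSO for 16 h at 37 C. Viability read as CellTiter-Glo luminescence (intracellular ATP) after 30 min at room temperature.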

[21] = NCATS anti-infectives library activity on HEK293 viability as a counter-qHTS vs the C. elegans viability qHTS (AID 1745854); further: on the % scale 0 is the no-effect control and ±100 the full control effect
How it was run: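 Cytotoxicity counter-screen to a worm viability qHTS: CellTiter-Glo luminescence read 10 min after reagent addition. Compounds (final up to 41.7 uM, a 1:5 dilution series) incubated 24 hr at 37C with 1,500 HEK293 cells per well; digitonin control.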

[22] = target: Nuclear receptor subfamily 1 group I member 2 (Rattus norvegicus) (UniProt Q9R1A7); assay: qHTS assay for small molecule activators of the rat pregnane X receptor (rPXR) signaling pathway (AID 651751; call rule not given here; further: 0% is about no effect); conditions: rPXR reporter cells, luciferase (One-Glo), 24 h
Chain of Nuclear receptor subfamily 1 group I member 2 (Rattus norvegicus) (Q9R1A7 whole entry, looked up): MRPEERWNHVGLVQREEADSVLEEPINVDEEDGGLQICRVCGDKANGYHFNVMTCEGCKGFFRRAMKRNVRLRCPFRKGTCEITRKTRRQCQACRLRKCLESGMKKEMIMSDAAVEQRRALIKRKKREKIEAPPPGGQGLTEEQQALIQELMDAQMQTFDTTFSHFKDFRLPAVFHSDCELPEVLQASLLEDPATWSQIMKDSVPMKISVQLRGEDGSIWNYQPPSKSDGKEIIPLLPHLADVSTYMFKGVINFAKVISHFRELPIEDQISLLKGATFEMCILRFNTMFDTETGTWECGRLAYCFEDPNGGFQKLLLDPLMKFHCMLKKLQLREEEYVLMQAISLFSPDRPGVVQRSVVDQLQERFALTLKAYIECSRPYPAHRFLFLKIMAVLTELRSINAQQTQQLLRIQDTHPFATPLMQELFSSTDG

[23] = qHTS assay for small molecule activators of the human pregnane X receptor (PXR) signaling pathway (AID 720659; call rule not given here; further: 0% is about no effect)

CC12CCC(CC1=O)C2(C)C (stereo not drawn)
-5.66% and -6.43%: max response [4]
inactive: outcome [2] | outcome [3] | max response [5] 4.29% and -7.42% | activity change % (negative = inhibition) [6] 8% and 6.78% | Potency [7] | Potency [8] | activation [9] -2.06% and 2.14% | Potency [10] | Potency [11] | outcome [12] | activation [13] -0.66% and 0.506% | max response [14] -4.19% and 0.373% | Potency [15] | Potency [16] | Potency [17] | max response [18] -1.85% and 2.1% | max response [19] -2.81% and -7.37% | Potency [20] | Potency [21] | max response [22] 4.6% and -1.11% | outcome [23]
0.96% and -15.4%: max response [1]
